According to PubChem BioAssay:
Activity calls are given as the source filed them.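 Rule for the calls, unless noted: active = visual image review flags a hit and inhibition of aggregation exceeds 20%; inconclusive = visual hit but inhibition at or below 20%; inactive = no hit on visual image review.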

Tests used:
[1] = inhibitors of TNFa-induced NFkB p65 translocation, primary screen, imaging, HUVEC, MLSMR starter and 10KST1 sets (AID 438;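 active = inhibition above 20% together with a positive visual image hit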;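 note: compound added about 3h40 before a 20 min TNFalpha stimulation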;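 for inhibition: signal is the nuclear over cytoplasmic p65 intensity ratio per well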); conditions: HUVEC TNFa-induced p65 nuclear translocation; cell count: measured here: nuclei count (cytotoxicity indicator), at 2.08 µM; inhibition: at 2 µM, stronger effect = higher value, 0% TNFa-plus-vehicle, 100% no-TNFa wells
[2] = reduction of polyQ htt aggregates in cells – imaging, exon1htt(103Q)mCFP cells, high-content imaging, primary screen (AID 483); conditions: exon1htt(103Q)mCFP cell line, aggregate imaging, at 2 µM; inhibition of aggregation: stronger effect = higher value; nuclei count: measured here: cell count, toxicity;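 note: compound exposure lasted 3 days before fixation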;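 for nuclei count: percent of the per-plate median nuclei count of sample wells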
[3] = endothelial E-selectin expression blockers – imaging, HUVEC, immunofluorescence, MLSMR starter and 10KST1 sets, primary screen (AID 487;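 active = visually confirmed hit in the image check and inhibition above 20%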;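 for inhibition: signal is fraction of cell area covered by stained E-selectin grains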;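 for nuclei count: 100% = median nuclei count of all wells on the same plate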); conditions: HUVEC TNFalpha-induced E-selectin immunofluorescence imaging, at 2 µM; inhibition: stronger effect = higher value; nuclei count: measured here: cell number, toxicity
[4] = target: Voltage-gated potassium channel subunit beta-2 (Rattus norvegicus) (UniProt P62483); experiment: inhibitors of rat Kvbeta2 reductase activity – biochemical, NADPH fluorescence, primary screen (AID 622;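 active = fluorescence slope higher than the sample average by over 3 SD, cut at about -0.22 in these data, passing the limit was not always enough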;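 note: slope of raw intensity against log time taken from 70 to 1610 s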); conditions: recombinant KvBeta, 4-cyanobenzaldehyde reduction, at 10 µM, stronger effect = higher value
Voltage-gated potassium channel subunit beta-2 (Rattus norvegicus), sequence (P62483 whole entry, looked up): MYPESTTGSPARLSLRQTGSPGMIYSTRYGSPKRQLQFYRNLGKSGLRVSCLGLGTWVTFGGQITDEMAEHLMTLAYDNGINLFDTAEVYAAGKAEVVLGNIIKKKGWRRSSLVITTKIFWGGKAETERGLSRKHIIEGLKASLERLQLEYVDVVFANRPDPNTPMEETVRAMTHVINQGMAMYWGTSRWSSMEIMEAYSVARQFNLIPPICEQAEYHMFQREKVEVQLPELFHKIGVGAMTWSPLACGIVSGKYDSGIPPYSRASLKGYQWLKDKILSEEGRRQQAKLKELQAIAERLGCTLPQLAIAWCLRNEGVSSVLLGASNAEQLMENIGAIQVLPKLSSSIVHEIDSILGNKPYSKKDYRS

[5] = target: Voltage-gated potassium channel subunit beta-2 (Rattus norvegicus) (UniProt P62483); experiment: enhancers of rat Kvbeta2 NADPH turnover – biochemical, NADPH fluorescence, primary screen (AID 623;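 active = NADPH fluorescence slope more negative than the mean of all samples by about 3 SD, 99.7% confidence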;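 note: fluorescence intensity change per second fitted from 20 to 320 s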); conditions: Recombinant KvBeta, NADPH fluorescence decrease slope, 10 min; at 10 µM; stronger effect = lower value
[6] = target: Alpha-2C adrenergic receptor (Homo sapiens) (UniProt P18825); experiment: compounds altering alpha2C-coupled GIRK flux – cell-based, HEK293 alpha2C/GIRK1/2, thallium flux, primary screen (AID 624;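 active = fluorescence slope after compound addition differing from the mean of all screened samples at 99.7% confidence, in either direction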;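 note: slope of fluorescence ratio to pre-addition baseline per second over 15 to 24 s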); conditions: thallium flux BTC fluorescence, at 10 µM, actives lie on both sides
Alpha-2C adrenergic receptor (Homo sapiens), sequence (P18825 whole entry, looked up): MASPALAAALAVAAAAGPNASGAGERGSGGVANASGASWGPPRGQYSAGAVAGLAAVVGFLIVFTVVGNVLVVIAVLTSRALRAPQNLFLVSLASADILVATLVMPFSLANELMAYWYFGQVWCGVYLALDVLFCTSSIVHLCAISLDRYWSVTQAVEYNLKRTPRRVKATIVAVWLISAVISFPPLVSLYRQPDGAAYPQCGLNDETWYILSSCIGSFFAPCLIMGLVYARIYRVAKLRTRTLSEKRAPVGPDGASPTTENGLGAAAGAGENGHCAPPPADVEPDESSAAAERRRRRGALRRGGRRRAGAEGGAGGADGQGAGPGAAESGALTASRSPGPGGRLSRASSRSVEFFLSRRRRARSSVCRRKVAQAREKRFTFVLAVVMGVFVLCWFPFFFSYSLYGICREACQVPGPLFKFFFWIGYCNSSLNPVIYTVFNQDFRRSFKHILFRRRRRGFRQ

[7] = blockers of RIG-like receptor reporter activation – cell-based, Sendai virus stimulus, luciferase, 10K MLSCN set, TLR/RLR signaling modifier project, primary screen (AID 602276;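 active = inhibition at or above 50% at 10 µM; inactive = inhibition below 50%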;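 note: firefly luciferase from ISG56 promoter only with Renilla not read in this screen; 0% = Sendai virus plus DMSO and 100% = medium plus DMSO without virus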); conditions: HEK293 RL24 IRF3 luciferase reporter, at 10 µM, stronger effect = higher value
[8] = TLR3 IRF3 reporter activation blockers – cell-based, poly I:C stimulus, luciferase, 10K MLSCN set, primary screen (AID 602277;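 active = inhibition of the reporter signal at or above 50%; inactive = inhibition below 50%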); conditions: HEK293-TLR3 RL24 IRF3 luciferase reporter, at 10 µM, stronger effect = higher value

Row | SMILES | cell count [1] | inhibition [1] | inhibition of aggregation [2] | nuclei count [2] [%] | inhibition [3] | nuclei count [3] [%] | fluorescence slope [4] | NADPH fluorescence slope [5] | slope [6] | inhibition [7] | inhibition [8]
1 | Cc1ccc(S(=O)(=O)N2CCN(C(=O)c3cc(=O)[nH]c4ccccc34)CC2)c(C)c1 | 539 | -11.9% (inactive) | -23.6% (inactive) | 100 | 5.3% (inactive) | 162 | -0.5 (inactive) | -2.6e-05 (inactive) | 0.00525 (inactive) | 17.3% (inactive) | 31% (inactive)
2 | COc1ccc(CCNc2oc(Cc3cccc4ccccc34)nc2C#N)cc1OC | 718 | 13.9% (inactive) | 8.4% (inactive) | 81.2 | 24.2% (inactive) | 88.7 | -0.396 (inactive) | -8.6e-06 (inactive) | 0.00516 (inactive) | 17.3% (inactive) | 6.78% (inactive)
3 | COc1ccccc1C(=O)Nc1ccc(N2CCN(Cc3ccccc3)CC2)cc1 | 690 | 12% (inactive) | 23.2% (inactive) | 95.9 | 19.4% (inactive) | 97 | -0.611 (inactive) | -1.3e-06 (inactive) | 0.00369 (inactive) | 9.6% (inactive) | -11% (inactive)
4 | CCn1c(SCc2cc(=O)[nH]c3ccccc23)nc2c1c(=O)n(C)c(=O)n2C | 350 | 1% (inactive) | -9.3% (inactive) | 93.3 | -38.3% (inactive) | 99.2 | -0.336 (inactive) | -3.5e-05 (inactive) | 0.00504 (inactive) | 4.21% (inactive) | 14.7% (inactive)
5 | NS(=O)(=O)c1ccc(NC(=O)N[C@@H](Cc2ccccc2)C(=O)O)cc1 | 292 | -0.8% (inactive) | 5.2% (inactive) | 104 | 16.6% (inactive) | 99.7 | -0.485 (inactive) | -4.3e-05 (inactive) | 0.00476 (inactive) | 10.6% (inactive) | 16.6% (inactive)
6 | c1cncc(-c2nc3c4ccccc4nc(N4CCC(N5CCCCC5)CC4)n3n2)c1 | 512 | -10.4% (inactive) | -10.8% (inactive) | 97.3 | -5.9% (inactive) | 98.2 | -0.455 (inactive) | -0.000334 (inactive) | 0.00496 (inactive) | 24.2% (inactive) | 30% (inactive)
7 | COc1cccc(-c2csc3nc[nH]c(=O)c23)c1 | 517 | 4.9% (inactive) | -18.2% (inactive) | 98.7 | -72.4% (inactive) | 97.9 | -0.426 (inactive) | -3.4e-05 (inactive) | 0.0038 (inactive) | 8.62% (inactive) | 2.24% (inactive)
8 | COC(=O)c1cc2ccsc2n1CC(=O)Nc1cc(C)cc(C)c1 | 510 | -9.5% (inactive) | -2.7% (inactive) | 115 | -22.5% (inactive) | 109 | -0.374 (inactive) | 9.4e-06 (inactive) | 0.0119 (inactive) | -21% (inactive) | -31% (inactive)
